In all, about 320,000 compounds went through this assay and about 2,100 (0.66%) were called active. About 53% were inconclusive and are not listed. The sample holds actives, similar compounds and a random draw of the others, so the mix is not that of the screen. The call rests on the fitted dose curve; in most records, active means well fitted inhibition curve with a large enough effect in the signal ratio, with a control signal flat (not every such curve was filed as active); inconclusive means small, poorly fitted or top-dose-only effect, or effect the other way, or a change in a side signal; inactive means flat fitted curve, though single readings scatter; the % refers to the signal ratio.
Assay: qHTS Assay for Lipid Storage Modulators in Drosophila S3 Cells;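 on cell number change: cells counted by Cell Tracker Red CMTPX staining in the red channel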; on lipid storage change, negative = inhibition: on the % scale 0 is the no-effect control and ±100 the full control effect
Details: BODIPY lipid droplet fluorescence, 18-24 h, cells fed with added oleic acid; cell number change: measured here: cell count max response; series mostly up to 46.1 µM; lipid storage change, negative = inhibition: at the top concentration
In short: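 Laser-scanning cytometry quantifies lipid droplet accumulation (500–530 nm total intensity; droplet/cell object ratio) in oleic acid-fed (400 uM added) Drosophila S3 cells treated with a concentration series. 20 uM Triacsin C defined 100% inhibition.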
Potency means the concentration at half of the fitted maximal effect.

| Structure (SMILES) | lipid storage change, negative = inhibition | cell number change | Potency | outcome |
| --- | --- | --- | --- | --- |
| COc1ccc2[nH]cc(CCNS(=O)(=O)c3ccc(F)cc3)c2c1 | -4.21% (inactive) | -14.3% | – | – |
| Cc1cc(=O)oc2c3c(cc(OCC(=O)NCC(=O)O)c12)OC(C)(C)CC3 | 7.78% (inactive) | 13.8% | – | – |
| O=C(Nc1nncs1)c1cccc(S(=O)(=O)N2CCOCC2)c1 | – | -2.32% | 23.1 µM (active) | – |
| O=C(O)CSc1nnnn1C1CCCCC1 | -2% (inactive) | 12.8% | – | – |
| CCc1c(C(=O)Nc2ccccc2)c(C)[nH]c(=S)c1C#N | -4.8% (inactive) | 16.5% | – | – |
| CCOc1ccccc1/C=N/NC(=O)c1nnn(-c2nonc2N)c1CN1CCCC1 | – | 16% | 20.6 µM (active) | – |
| CC(C)C[C@H](NC(=O)c1nc[nH]c1C(=O)N(C)Cc1ccccc1)C(=O)OC(C)(C)C | -12.5% (inactive) | -15.1% | – | – |
| Cc1ccccc1CN(C)C(C)C(=O)NCc1ccccc1 (centres undefined) | 7.5% (inactive) | 16.8% | – | – |
| CCOc1ccccc1CN1CCNC(=O)C1CC(=O)NCCN1CCOC1=O (centres undefined) | – | 19.4% | 2.31 µM (active) | – |
| CC(C)N(Cc1nnc(-c2ccc(Cl)cc2)o1)C(=O)c1cc2ccccc2o1 | 11.5% (inactive) | -8.15% | – | – |
| Cc1c(C)n(Cc2ccc(F)cc2)c2ccc(C(=O)NCCCN3CCOCC3)cc12 | – | 38.2% | 29.1 µM (active) | – |
| Cc1ccc(C(=O)c2c(NC(=O)c3cccnc3)sc3c2CCCC3)cc1 | -14% (inactive) | 17.7% | – | – |
| CCCN(CCC)C(=O)Cn1c(=O)n(CCCC(=O)NCc2ccco2)c(=O)c2sccc21 | – | 2.76% | – | inactive |
| O=C(Nc1cnccn1)Nc1cccc(Cl)c1Cl | -1.85% (inactive) | -0.957% | – | – |
| CC(CNC(=O)CCC(=O)N1CCOc2ccc(Cl)cc21)c1ccccc1 (centres undefined) | – | -20.2% | 0.92 µM (active) | – |
| NCCNC[C@@H]1COC2(CCCCCCCCCCC2)O1 | -8.63% (inactive) | 6.45% | – | – |
| CNC(=O)C(=O)Nc1nc(C23CC4CC(CC(C4)C2)C3)cs1 | – | – | – | inactive |
| Cc1ccc(CS(=O)(=O)CCC(=O)NCc2ccc(F)cc2)cc1 | 0.549% (inactive) | 22.6% | – | – |
| CC(C)(C)OC(=O)NCCCC(CCCNC(=O)OC(C)(C)C)C(=O)O | – | -6.12% | 16.4 µM (active) | – |
| Cc1cc(NC(=O)CSc2nc(=O)n3cc(Cl)ccc3n2)no1 | 0.863% [at 0.0737 µM] (inactive) | 13.5% | – | – |
| O=C(Nc1ccccn1)c1sc2cccc(F)c2c1Cl | – | 9.28% | – | inactive |

| Structure (SMILES) | lipid storage change, negative = inhibition | cell number change | Potency | outcome |
| --- | --- | --- | --- | --- |
| Cn1nc([N+](=O)[O-])nc1Sc1ccc(Cl)cc1 | -10.4% (inactive) | 9.49% | – | – |
| Cc1ccc(NC(=O)C(C)SCC(=O)Nc2ccc(F)cc2)cc1S(=O)(=O)N1CCOCC1 (centres undefined) | 19.8% (inactive) | – | – | – |
| CCCC(=O)CN1C(=O)C2(OCCO2)c2ccccc21 | 16.7% (inactive) | -15.8% | – | – |
| Nc1cccc2c1C(=O)N(C(=O)/C=C/c1cccc(F)c1)C2=O | -19.8% (inactive) | -23.5% | – | – |
| COc1ccccc1NC(=O)C1CCCN(S(=O)(=O)c2ccc(-n3cnnn3)cc2)C1 (centres undefined) | – | -7.69% | – | inactive |
| Cc1ccc(NC2CCCN(C(=O)c3cnc4ccccn4c3=O)C2)cc1C (centres undefined) | -4% (inactive) | 10.1% | – | – |
| CCN(c1ccccc1)S(=O)(=O)c1cc(NC(=O)COC(=O)C2CC2)ccc1Cl | 4.21% (inactive) | 6.19% | – | – |
| COC(=O)NNC(=O)c1ccccc1C | – | -4.05% | 25.9 µM (active) | – |
| Cc1ccnc2nc(C(=O)Nc3nccs3)nn12 | – | -14.4% | – | inactive |
| Cc1ccc(NC(=O)c2sccc2C)cc1[N+](=O)[O-] | – | 7.44% | 8.2 µM (active) | – |
| Cc1cc(C)nc(NS(=O)(=O)c2ccc(NC(=O)CN3C(=O)c4ccccc4C3=O)cc2)n1 | – | -6.03% | 6.51 µM (active) | – |
| CCc1nc(SCC(=O)Nc2ccc(F)cc2)c2c(=O)n(C)c(=O)n(C)c2n1 | -28.8% (inactive) | 7.11% | – | – |
| CC(C)(C)c1ccc(/C=C(\C#N)C(=O)Nc2ccccn2)cc1 | 20.5% (inactive) | 9.55% | – | – |
| COc1ccc(CNC(=S)Nc2ccccc2)cc1Cl | 7.81% (inactive) | 0.106% | – | – |
| COc1ccc(-c2nnc3ccc(SCC(=O)Nc4cc(C)on4)nn23)cc1 | – | 8.27% | – | inactive |
| C=C1CCC[C@]2(C)C[C@H]3OC(=O)C(CN4CC(C)OC(C)C4)[C@H]3C[C@@H]12 (some centres undefined) | 1.66% (inactive) | 8.39% | – | – |
| Fc1ccc(-c2cc(C(F)(F)F)nc(NCc3cccs3)n2)cc1 | 11.1% (inactive) | 10.1% | – | – |
| CCOC(=O)C1(Cc2ccccc2C(F)(F)F)CCN(C2CCN(C(C)=O)CC2)CC1 | 6.45% (inactive) | 11.4% | – | – |
| CC(C(=O)N1CCc2ccccc21)N1CCN(c2ccccn2)CC1 (centres undefined) | – | 18% | 23.1 µM (active) | – |
| COc1ccccc1OCC(=O)Nc1ccc(N2CCOCC2)cc1N1CCOCC1 | -21.3% (inactive) | 2.71% | – | – |
| CCc1n[nH]c(=S)n1/N=C/c1ccc(N(CC)CC)cc1 | 18.9% (inactive) | -4.64% | – | – |

| Structure (SMILES) | lipid storage change, negative = inhibition | cell number change | Potency | outcome |
| --- | --- | --- | --- | --- |
| COCCNC(=O)C(C)Oc1ccccc1 (centres undefined) | 20.9% (inactive) | 20.2% | – | – |
| CCOC(=O)N1CCN(CC(O)COc2ccccc2[N+](=O)[O-])CC1 (centres undefined) | 12.5% (inactive) | 10.6% | – | – |
| Cc1cccc(C(=O)OC2CCOC2=O)c1O (centres undefined) | – | 4.5% | 0.731 µM (active) | – |
| COc1ccc(CNc2ncccn2)cc1OC | -2.64% (inactive) | 2.02% | – | – |
| CCN1CCN(C(c2cccnc2)c2c(NC(=O)c3ccco3)sc(C)c2C)CC1 (centres undefined) | – | -4.13% | 8.2 µM (active) | – |
| O=C(CCC1CCCC1)Nc1ccccc1-c1ccccc1 | 4.16% (inactive) | -0.161% | – | – |
| CC(=O)NCCn1c(SCC#N)nc2ccccc2c1=O | 23.8% (inactive) | 8.06% | – | – |
| Fc1ccccc1OCCCCN1CCCCC1 | -16.9% (inactive) | 6.04% | – | – |
| Cn1c(Cn2c(=O)sc3ccccc32)nnc1SCC(N)=O | – | 4.82% | – | inactive |
| Nc1nc(N)nc(-c2cc([N+](=O)[O-])ccc2O)n1 | 0.171% (inactive) | -17.3% | – | – |
| Cc1nn(-c2ccccc2)c2[nH]c(=O)c(CNc3ccc(N4CCOCC4)cc3)cc12 | 21.5% (inactive) | -0.634% | – | – |
| COc1ccc(/C=C/C(=O)c2ccc(O)cc2)cc1 | – | -13.4% | – | inactive |
| O=C(Nc1ccccc1)N1CCN(c2nc3ccccc3s2)CC1 | – | – | – | inactive |
| N#Cc1nc(Cc2ccccc2)oc1N1CCCC1 | -16.8% (inactive) | -9.44% | – | – |
| COc1ccc2cc3cc(C(=O)NCCN4CCN(c5ccccc5F)CC4)oc3nc2c1 | -20.3% (inactive) | -11.8% | – | – |
| COc1ccc(S(=O)(=O)N2CCCC(C(=O)NCc3ccc4c(c3)OCO4)C2)cc1 (centres undefined) | 11% (inactive) | 4.03% | – | – |
| O=C(O)c1c(Cl)cccc1Cl | 3.03% (inactive) | 4.08% | – | – |
| Nc1c(C(=O)NC2CCCCC2)nsc1C(=O)OCC(=O)NC1CCCCC1 | 22.9% (inactive) | -16.5% | – | – |
| COc1cc(NC(=S)N(C)CCC#N)c(OC)cc1Cl | 6.78% (inactive) | -2.16% | – | – |

Reference: PubChem BioAssay AID2685 (National Center for Advancing Translational Sciences (NCATS), 2010)
